# Measured values as given in PubChem BioAssay (NCATS).
# Inconclusive results are not listed. The source made the active and inactive calls. Calls follow the shape of the dose curve; as a rule, active = well fitted curve in the direction sought with a large enough effect; inconclusive = small, poorly fitted or top-dose-only effect, or another doubt; inactive = no such curve, though single readings can be large or run the other way.
# Assay: qHTS for Inhibitors of the vitamin D receptor (VDR): Hit Validation using a Texas Red Assay (AID 602201)
# Conditions: VDR coregulator binding, Texas Red fluorescence polarization, agonist-bound VDR ligand-binding domain; series mostly up to 57.1 µM
# Method in brief: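 After a 2-hour room-temperature incubation, polarization of Texas-Red emission was read (Ex 595 nm/Em 615 nm). Final mix contained 7 nM Texas Red, 1.5 uM VDR-LBD and LG19078.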
# Potency is read from the fitted curve at half-maximal effect.
row,Compound,Potency
1,O=C(Nc1ccccc1)c1nc(S(=O)(=O)Cc2ccccc2F)ncc1Cl,2.82 µM (active)
2,CC(C)c1nnc(NC(=O)CCS(=O)(=O)c2nc(-c3cccs3)cc(C(F)(F)F)n2)s1,inactive
3,O=C(O)CCNc1ccc(NCCC(=O)O)c2c1C(=O)c1ccccc1C2=O,8.91 µM (active)
4,CC(=O)C1=C(c2ccc(Br)cc2)C(=O)c2ccccc2C1=O,3.55 µM (active)
5,O=C(Nc1ccc(F)cc1)c1nc(S(=O)(=O)Cc2ccccc2)ncc1Cl,5.62 µM (active)
6,O=C(/C=C/c1ccc(Cl)cc1)c1ccc([N+](=O)[O-])o1,2.82 µM (active)
7,NC(=O)c1c(N)sc2c1CCCCC2,14.1 µM (active)
8,O=c1[nH]c(/C=C\c2cccc(Cl)c2)nc(O)c1[N+](=O)[O-],inactive
9,O=C1NN(c2ccccc2)C(=O)/C1=C\c1cccc(OC(=O)c2cccs2)c1,inactive
10,CCN(CC)c1ccc(C=Nc2ccc(N(C)C)cc2)c(O)c1,inactive
11,O=c1cc(CO)oc(C(Nc2cccc(C(F)(F)F)c2)c2ccccn2)c1O (stereo not given),inactive
12,Cc1sc(C(C2C(=O)CC(C)(C)CC2=O)C2C(=O)CC(C)(C)CC2=O)cc1[N+](=O)[O-],7.94 µM (active)
13,CSc1nnc(NC(=O)c2nc(S(=O)(=O)Cc3ccccc3)ncc2Cl)s1,28.2 µM (active)
14,COc1ccc(C)cc1N1C(=N)/C(=C2/Nc3ccccc3S2)C(c2ccccc2)C1=O (stereo not given),10 µM (active)
15,S=C(NNc1ccnc2cc(Cl)ccc12)Nc1ccccc1Cl,14.1 µM (active)
16,Cc1cccc2c1N(Cc1ccccc1OCCC(C)C)C(=O)C2=O,12.6 µM (active)
17,CCN(CC)c1ccc(NC(=O)c2cccc(C)c2)cc1S(=O)(=O)Nc1ccccc1OC,inactive
18,O=C(CCN1CCc2ccccc2C(O)(c2ccccc2)C1)c1ccc2c(c1)OCCO2 (stereo not given),inactive
19,COc1ccc(OC)c2c1C(=O)C(Cl)=C(Cl)C2=O,7.08 µM (active)
20,[O-]/[N+](=C/c1ccc(F)cc1)c1ccc(Cl)cc1,inactive

row,Compound,Potency
1,Cc1cc(C)nc(S/C=C/C(=O)c2ccccc2)n1,14.1 µM (active)
2,CCCc1nnc(NC(=O)c2nc(S(=O)(=O)Cc3cccc(C)c3)ncc2Cl)s1,inactive
3,CN1CCN(C(=O)c2sc(=S)n(-c3ccccc3)c2N)CC1,inactive
4,CCOc1ccc(/C=C/C(=O)c2c(O)cc(C)oc2=O)cc1,25.1 µM (active)
5,CC(=O)N1CC[n+]2c(-c3ccc([N+](=O)[O-])cc3)csc21,7.08 µM (active)
6,Cc1c(C(=O)Nc2nc(-c3ccccn3)cs2)oc2ccccc12,inactive
7,C#CCOc1ccc(/C=C2/C(=O)ON=C2C)cc1Br,inactive
8,O=C(/C=C/c1cc(Br)ccc1O)c1ccco1,inactive
9,CC1(C)CC(=O)C(C(C2=C(O)CC(C)(C)CC2=O)c2ccc(O)c([N+](=O)[O-])c2)=C(O)C1,inactive
10,O=C(Oc1ccccc1/C=C\C(=O)c1cc2ccccc2o1)c1ccccc1,8.91 µM (active)
11,NS(=O)(=O)c1ccc(NC(=O)c2nc(S(=O)(=O)Cc3ccccc3F)ncc2Cl)cc1,3.16 µM (active)
12,O=c1nc(/C=C/c2cc([N+](=O)[O-])ccc2Cl)cc(C(F)(F)F)[nH]1,3.55 µM (active)
13,O=C1OC(NC(=O)c2ccccc2)C(n2cc(CO)nn2)=C1Cl (stereo not given),inactive
14,O=C(NC1CCCCCC1)C(=S)N1CCOCC1,inactive
15,N#Cc1ccc(/C=C/C(=O)c2cccnc2)cc1,inactive
16,Cc1c(Cc2ccc3c(c2)OCO3)sc(NC(=O)c2cccc3ccccc23)c1C(N)=O,28.2 µM (active)
17,O=C(/C=C/c1cccnc1)c1ccc([N+](=O)[O-])cc1,3.16 µM (active)
18,CNc1ccc(Br)cc(C(=O)/C=C/c2cccc(Cl)c2Cl)c1=O,3.55 µM (active)
19,O=[N+]([O-])c1c(NCCCO)cc(Sc2ccc(Cl)cc2)c2nonc12,15.8 µM (active)
20,Nc1c(C(=O)N2CCCCC2)sc(=S)n1-c1ccccc1,35.5 µM (active)
